The full data set covers some 8,800 targets. This sample favours those with a hit. About 0.5% of all pairs of compound and target were hits. A number with no mark means an inactive call.
These targets were tested with C1=CC=C(C=C1)[C@H](COC2=CC3=C(C=C2)NC(=O)N3)NC(=O)C4=CC=CN(C4=O)CC5=CC(=C(C=C5)F)F (assay: log2 fold change, soluble protein after heating vs DMSO (PISA); higher = thermal stabilisation; K562 lysate, 10 uM; active = over 0.2 and 3.5 SD of the protein, either way, in both replicates (recomputed)).
Method in brief: (§1)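 Pellets of K562 cells were dounce-homogenised in PBS pH 7.4 with 1 mM MgCl2, and the crude extract was held at 1 mg/mL protein for a 30 min treatment with 10 μM compound. Aliquots were heated for 3 min over 48°C-58°C and pooled before NP-40 was added to 0.5% at 4°C. The supernatant from 21,000xg for 90 min was quantified by TMTpro 16plex LC-MS/MS with channel sums equalised. Values are reported from duplicates as log-two fold change in thermal stability relative to solvent controls.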

Sequence of UniProt Q92698 (Q92698 whole entry, looked up): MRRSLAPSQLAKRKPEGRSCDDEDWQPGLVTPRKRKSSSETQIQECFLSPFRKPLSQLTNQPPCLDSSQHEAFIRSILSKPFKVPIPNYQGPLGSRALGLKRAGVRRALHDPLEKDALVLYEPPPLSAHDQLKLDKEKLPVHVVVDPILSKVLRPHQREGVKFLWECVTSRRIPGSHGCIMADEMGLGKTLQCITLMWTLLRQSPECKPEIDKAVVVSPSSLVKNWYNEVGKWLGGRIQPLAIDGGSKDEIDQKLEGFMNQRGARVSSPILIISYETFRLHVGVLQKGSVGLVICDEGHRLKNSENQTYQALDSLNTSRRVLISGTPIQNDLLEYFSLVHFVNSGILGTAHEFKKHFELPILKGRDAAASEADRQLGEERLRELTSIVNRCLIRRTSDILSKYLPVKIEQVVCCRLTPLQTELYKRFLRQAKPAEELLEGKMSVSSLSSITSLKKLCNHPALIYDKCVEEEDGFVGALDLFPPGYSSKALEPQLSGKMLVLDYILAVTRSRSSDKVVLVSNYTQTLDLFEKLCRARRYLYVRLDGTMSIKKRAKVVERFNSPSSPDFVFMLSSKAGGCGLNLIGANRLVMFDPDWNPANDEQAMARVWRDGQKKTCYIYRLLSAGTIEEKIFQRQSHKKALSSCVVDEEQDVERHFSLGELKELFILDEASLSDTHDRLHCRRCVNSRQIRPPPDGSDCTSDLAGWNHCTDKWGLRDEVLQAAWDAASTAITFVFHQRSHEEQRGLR
Sequence of UniProt P28702 (P28702 whole entry, looked up): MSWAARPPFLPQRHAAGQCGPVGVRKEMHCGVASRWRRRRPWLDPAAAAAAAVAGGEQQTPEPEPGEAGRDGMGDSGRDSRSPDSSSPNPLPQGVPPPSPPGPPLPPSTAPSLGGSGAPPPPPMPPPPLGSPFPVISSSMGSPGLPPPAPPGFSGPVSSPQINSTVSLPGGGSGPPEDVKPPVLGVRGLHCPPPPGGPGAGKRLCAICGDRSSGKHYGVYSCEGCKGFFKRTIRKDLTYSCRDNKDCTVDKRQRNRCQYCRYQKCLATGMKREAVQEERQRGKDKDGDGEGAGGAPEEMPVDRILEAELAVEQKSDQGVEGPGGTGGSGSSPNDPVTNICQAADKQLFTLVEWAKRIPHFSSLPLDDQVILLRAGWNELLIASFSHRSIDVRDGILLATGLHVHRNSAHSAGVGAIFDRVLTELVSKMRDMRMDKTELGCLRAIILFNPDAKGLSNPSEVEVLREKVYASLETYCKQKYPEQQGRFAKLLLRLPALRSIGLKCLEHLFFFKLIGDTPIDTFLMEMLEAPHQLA
Sequence of UniProt Q9BXT8 (Q9BXT8 whole entry, looked up): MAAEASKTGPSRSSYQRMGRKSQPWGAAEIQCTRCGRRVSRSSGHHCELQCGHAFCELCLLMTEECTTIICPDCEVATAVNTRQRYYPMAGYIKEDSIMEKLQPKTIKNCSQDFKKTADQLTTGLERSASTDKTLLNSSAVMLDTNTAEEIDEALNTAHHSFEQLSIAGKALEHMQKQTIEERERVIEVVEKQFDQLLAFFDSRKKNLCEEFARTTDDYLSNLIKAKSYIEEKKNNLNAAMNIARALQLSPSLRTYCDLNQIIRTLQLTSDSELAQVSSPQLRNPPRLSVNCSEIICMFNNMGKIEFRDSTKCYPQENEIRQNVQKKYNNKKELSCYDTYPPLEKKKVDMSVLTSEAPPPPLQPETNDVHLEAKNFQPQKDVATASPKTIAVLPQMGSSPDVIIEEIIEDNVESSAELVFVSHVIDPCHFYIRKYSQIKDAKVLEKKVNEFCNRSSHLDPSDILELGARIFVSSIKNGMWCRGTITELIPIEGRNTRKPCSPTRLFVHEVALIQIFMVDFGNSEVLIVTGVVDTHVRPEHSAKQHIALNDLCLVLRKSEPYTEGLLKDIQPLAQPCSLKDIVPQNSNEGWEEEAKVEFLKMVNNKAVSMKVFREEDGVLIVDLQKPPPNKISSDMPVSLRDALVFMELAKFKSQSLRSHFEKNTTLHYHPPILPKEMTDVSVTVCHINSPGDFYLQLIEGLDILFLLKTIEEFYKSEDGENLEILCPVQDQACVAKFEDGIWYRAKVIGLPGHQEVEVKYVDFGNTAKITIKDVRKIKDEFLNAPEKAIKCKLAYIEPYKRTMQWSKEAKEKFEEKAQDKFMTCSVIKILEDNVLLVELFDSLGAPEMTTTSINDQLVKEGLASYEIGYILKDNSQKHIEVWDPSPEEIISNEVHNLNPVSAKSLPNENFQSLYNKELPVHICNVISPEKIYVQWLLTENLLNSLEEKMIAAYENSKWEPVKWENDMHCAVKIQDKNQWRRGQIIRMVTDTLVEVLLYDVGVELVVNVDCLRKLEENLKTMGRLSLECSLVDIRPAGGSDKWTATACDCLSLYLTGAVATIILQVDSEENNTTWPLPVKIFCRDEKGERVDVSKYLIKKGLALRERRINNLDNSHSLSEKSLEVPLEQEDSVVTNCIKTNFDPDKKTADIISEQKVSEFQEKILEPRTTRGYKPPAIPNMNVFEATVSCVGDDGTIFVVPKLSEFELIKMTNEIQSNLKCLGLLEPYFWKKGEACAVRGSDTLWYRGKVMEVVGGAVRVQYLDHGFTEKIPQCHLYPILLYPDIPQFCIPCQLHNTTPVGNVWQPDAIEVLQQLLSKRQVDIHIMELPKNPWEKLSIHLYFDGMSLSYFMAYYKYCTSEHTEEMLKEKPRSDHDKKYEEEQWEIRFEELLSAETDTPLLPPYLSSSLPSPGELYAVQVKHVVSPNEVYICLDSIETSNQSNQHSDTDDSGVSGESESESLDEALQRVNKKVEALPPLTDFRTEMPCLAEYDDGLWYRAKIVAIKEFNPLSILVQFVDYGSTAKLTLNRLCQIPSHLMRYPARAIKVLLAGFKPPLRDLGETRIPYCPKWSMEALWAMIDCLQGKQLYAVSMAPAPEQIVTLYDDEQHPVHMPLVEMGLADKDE
Sequence of UniProt Q9NW64 (Q9NW64 whole entry, looked up): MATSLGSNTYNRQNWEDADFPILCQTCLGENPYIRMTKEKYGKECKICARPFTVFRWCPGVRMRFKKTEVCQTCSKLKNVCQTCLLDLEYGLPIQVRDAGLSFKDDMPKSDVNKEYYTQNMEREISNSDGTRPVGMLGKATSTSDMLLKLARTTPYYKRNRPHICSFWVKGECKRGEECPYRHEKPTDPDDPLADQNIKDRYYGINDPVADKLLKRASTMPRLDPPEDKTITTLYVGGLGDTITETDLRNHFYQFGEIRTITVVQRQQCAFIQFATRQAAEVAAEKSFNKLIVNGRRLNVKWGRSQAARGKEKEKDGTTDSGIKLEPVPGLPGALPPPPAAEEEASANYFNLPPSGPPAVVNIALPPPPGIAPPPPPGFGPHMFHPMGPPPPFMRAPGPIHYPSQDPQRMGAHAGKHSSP
Sequence of UniProt Q8WXA3 (Q8WXA3 whole entry, looked up): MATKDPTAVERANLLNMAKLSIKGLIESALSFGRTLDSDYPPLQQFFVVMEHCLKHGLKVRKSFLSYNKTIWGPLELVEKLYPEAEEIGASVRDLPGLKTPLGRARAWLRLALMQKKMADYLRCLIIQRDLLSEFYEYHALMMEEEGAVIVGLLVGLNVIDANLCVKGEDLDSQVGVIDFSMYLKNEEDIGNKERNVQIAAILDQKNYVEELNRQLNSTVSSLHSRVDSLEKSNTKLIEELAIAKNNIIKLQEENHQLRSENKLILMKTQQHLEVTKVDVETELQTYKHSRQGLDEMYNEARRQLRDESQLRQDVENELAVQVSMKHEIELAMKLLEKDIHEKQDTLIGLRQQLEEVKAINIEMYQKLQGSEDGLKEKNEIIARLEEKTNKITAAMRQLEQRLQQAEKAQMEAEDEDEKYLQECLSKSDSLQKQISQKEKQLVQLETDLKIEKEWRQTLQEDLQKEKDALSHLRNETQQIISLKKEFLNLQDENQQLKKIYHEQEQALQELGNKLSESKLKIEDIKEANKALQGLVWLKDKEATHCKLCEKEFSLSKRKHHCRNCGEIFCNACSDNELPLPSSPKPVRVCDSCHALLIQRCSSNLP
Sequence of UniProt P78406 (P78406 whole entry, looked up): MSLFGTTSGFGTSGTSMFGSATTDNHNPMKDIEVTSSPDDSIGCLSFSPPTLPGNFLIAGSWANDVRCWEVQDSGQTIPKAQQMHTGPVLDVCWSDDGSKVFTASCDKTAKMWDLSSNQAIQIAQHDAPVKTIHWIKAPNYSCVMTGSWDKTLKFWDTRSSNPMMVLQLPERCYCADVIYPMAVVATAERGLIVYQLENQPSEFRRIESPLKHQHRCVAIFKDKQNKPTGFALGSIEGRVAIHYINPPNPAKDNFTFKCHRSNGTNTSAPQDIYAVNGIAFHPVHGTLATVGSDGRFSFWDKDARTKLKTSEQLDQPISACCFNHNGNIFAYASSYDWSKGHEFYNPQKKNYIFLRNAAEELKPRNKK
Sequence of UniProt Q9Y225 (Q9Y225 whole entry, looked up): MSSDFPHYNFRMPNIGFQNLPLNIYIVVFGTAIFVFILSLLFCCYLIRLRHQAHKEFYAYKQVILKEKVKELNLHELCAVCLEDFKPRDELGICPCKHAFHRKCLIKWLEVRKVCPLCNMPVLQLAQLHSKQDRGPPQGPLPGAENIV
Sequence of UniProt Q8NC44 (Q8NC44 whole entry, looked up): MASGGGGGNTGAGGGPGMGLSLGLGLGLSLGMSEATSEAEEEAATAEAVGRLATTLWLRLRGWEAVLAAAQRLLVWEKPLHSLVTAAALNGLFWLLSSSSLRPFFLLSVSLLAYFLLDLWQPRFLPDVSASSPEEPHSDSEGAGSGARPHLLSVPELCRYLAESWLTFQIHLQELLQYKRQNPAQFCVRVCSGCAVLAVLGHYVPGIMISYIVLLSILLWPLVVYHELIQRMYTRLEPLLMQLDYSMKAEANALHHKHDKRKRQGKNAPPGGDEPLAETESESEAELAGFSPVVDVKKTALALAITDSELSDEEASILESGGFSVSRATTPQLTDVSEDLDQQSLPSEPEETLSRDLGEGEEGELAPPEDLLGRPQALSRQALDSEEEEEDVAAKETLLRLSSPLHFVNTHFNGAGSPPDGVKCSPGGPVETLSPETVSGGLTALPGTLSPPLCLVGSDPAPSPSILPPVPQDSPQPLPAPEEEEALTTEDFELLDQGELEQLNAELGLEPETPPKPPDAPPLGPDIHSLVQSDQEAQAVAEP

| Target | log2 fold change |
| --- | --- |
| RBM22 (UniProt Q9NW64) | -0.073 |
| RNF17 (UniProt Q9BXT8) | -0.241 |
| RALGAPB isoform 3 (UniProt Q86X10) | 0.107 |
| RPLP0P6 (UniProt Q8NHW5) | 0.052 |
| RHBDD1 (UniProt Q8TEB9) | -0.032 |
| RAP1B (UniProt F5GZG1) | -0.082 |
| RNF24 isoform 2 (UniProt Q9Y225) | -0.219 |
| RYR1 (UniProt P21817) | -0.011 |
| SERAC1 (UniProt Q96JX3) | -0.122 |
| RNF168 (UniProt Q8IYW5) | -0.008 |
| RAD54L (UniProt Q92698) | -0.013 |
| RAE1 (UniProt P78406) | -0.022 |
| RPL8 (UniProt P62917) | -0.012 |
| RUFY2 isoform 1 (UniProt Q8WXA3) | -0.28 |
| REEP5 (UniProt Q00765) | 0.007 |
| SAMD4A (UniProt Q9UPU9) | 0.114 |
| RXRB isoform 3 (UniProt P28702) | -0.214 |
| RETREG2 (UniProt Q8NC44) | -0.095 |

The targets below were run with CC1=C(SC2=C1C(=N[C@H](C3=NN=C(N32)C)CC(=O)N)C4=CC=C(C=C4)Cl)C in the same assay as above.
Method in brief: as §1

| Target | log2 fold change |
| --- | --- |
| RBM22 (UniProt Q9NW64) | 0.012 |
| RNF17 (UniProt Q9BXT8) | 1 (active) |
| RALGAPB isoform 3 (UniProt Q86X10) | 0.05 |
| RPLP0P6 (UniProt Q8NHW5) | -0.038 |
| RHBDD1 (UniProt Q8TEB9) | 0.058 |
| RAP1B (UniProt F5GZG1) | -0.124 |
| RNF24 isoform 2 (UniProt Q9Y225) | 0.037 |
| RYR1 (UniProt P21817) | -0.028 |
| SERAC1 (UniProt Q96JX3) | 0.145 |
| RNF168 (UniProt Q8IYW5) | -0.052 |
| RAD54L (UniProt Q92698) | -0.031 |
| RAE1 (UniProt P78406) | -0.081 |
| RPL8 (UniProt P62917) | -0.036 |
| RUFY2 isoform 1 (UniProt Q8WXA3) | -0.106 |
| REEP5 (UniProt Q00765) | 0.009 |
| SAMD4A (UniProt Q9UPU9) | 0.086 |
| RXRB isoform 3 (UniProt P28702) | -0.018 |
| RETREG2 (UniProt Q8NC44) | 0.016 |
